# Only some compounds are listed: those with a hit (about 1.5% of all), similar ones and a draw of the others.
# TrxR1 substrate: substrates of rat thioredoxin reductase 1; O89049; purified TrxR1 substrate turnover, NADPH consumption readout; Potency, µM (highest dose often 114 µM), for inactives: at the top dose activity change, negative = substrate turnover; 0.01% of 390,000 active; AID 588456; note: potency is the fitted concentration of half-maximal effect; nearly all actives have a fitted effect of over 50% in size
# Target sequence (O89049 whole entry, looked up): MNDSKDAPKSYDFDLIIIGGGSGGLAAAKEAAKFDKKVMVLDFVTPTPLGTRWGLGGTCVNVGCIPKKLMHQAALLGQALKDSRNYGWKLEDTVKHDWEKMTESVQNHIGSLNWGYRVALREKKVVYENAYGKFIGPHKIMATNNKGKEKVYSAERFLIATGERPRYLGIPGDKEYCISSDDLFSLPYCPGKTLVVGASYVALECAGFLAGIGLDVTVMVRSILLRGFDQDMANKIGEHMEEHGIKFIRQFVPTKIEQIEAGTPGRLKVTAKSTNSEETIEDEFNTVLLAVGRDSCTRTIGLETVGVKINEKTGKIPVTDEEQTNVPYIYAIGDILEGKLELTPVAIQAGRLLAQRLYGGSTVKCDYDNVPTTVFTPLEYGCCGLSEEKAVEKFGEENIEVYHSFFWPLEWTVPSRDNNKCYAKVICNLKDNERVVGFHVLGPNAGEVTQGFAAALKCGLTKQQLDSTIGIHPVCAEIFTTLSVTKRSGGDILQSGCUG
#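 Rat TrxR1, dispensed at 90 nM, was prereduced with 400 uM NADPH (final) for 5 min at ~22 deg C, then incubated with compound 15 min before 400 uM selenite. A first-read NADPH fluorescence drop versus no-compound background flagged substrates.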
# CtBP-E1A inh: CtBP/E1A binding inhibition | AlphaScreen GST-E1A/His-CtBP binding, 1536-well; active compounds read low | activity change, % (no concentration beside the values) | 0.49% of 340,000 active | AID 651724; in the data active = activity change below about -65%; inconclusive = mostly about -30% to -63%
#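 Steps: dispense buffer (Tris pH 8.0, NaCl 300 mM, TCEP 1 mM, BSA, Tween 20); add 5X protein mix (GST-E1A, His-CtBP, 125 nM each); pin 23 nL compound; 2 h at 37 °C, dark; add 5X beads (50 ug/mL); 1 h; read.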
# Six1-Eya2 inh: Six1/Eya2 interaction inhibition; activity change, % (test concentration not listed); 0.56% of 360,000 active; Q15475+O00167; AlphaScreen GST-Six1/His-Eya2 binding, biochemical; active compounds read low; AID 651725; in the data active = activity change below about -65%; inconclusive = mostly about -30% to -63%
#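 Homogeneous AlphaScreen proximity assay pairing GST-Six1 with His-tagged Eya2 (added as 5X mix: 250 nM and 500 nM) in 50 mM Tris pH 8.0, 300 mM NaCl, 1 mM TCEP. Glutathione donor and nickel acceptor beads; 1 h, 37 °C, dark.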
# GALK inh: blocks human galactokinase activity; Purified GALK, Kinase-Glo residual ATP luminescence; AID 1868; P51570; Potency, µM (highest dose often 57.5 µM), without a hit: top-dose activity change, negative = inhibition, usual class: inhibitors; 0.007% of 270,000 active; note: potency is the fitted concentration of half-maximal effect
#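 ATP-depletion format; final 35 uM ATP, 100 uM D-galactose, 5 nM enzyme; pH 8.0 HEPES/Mg2+ buffer; 60 min RT; luminescence read 10 min after detection reagent.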
# rTrxR1 inhibitor: inhibitors of rat thioredoxin reductase 1; O89049; recombinant rTrxR1, NADPH fluorescence consumption, selenite substrate; Potency, µM (doses to about 114 µM), for the others: top-dose activity change, negative = inhibition, actives largely listed as inhibitors; 1% of 390,000 active; note: potency is the fitted concentration of half-maximal effect; nearly all actives have a fitted effect of over 65% in size
#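 Rat TrxR1 (90 nM in the dispensed reagent) was pre-reduced with 400 uM NADPH for 5 min at room temperature, then incubated with compound for 15 min. After 400 uM selenite was added, NADPH fluorescence (Ex 340/Em 450 nm) was followed for 8 min.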
# Eya2 phos inh: blocks the phosphatase activity of human Eya2 | recombinant Eya2, OMFP fluorescence dephosphorylation (OMFP is methylfluorescein phosphate) | Potency, µM (top dose mostly 76.9 µM), for inactives: at the highest dose activity, negative = inhibition, actives largely listed as inhibitors | 0.006% of 330,000 active | AID 488837; note: potency is the fitted concentration of half-maximal effect
#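 Eya2 (0.2 uM) preincubated 10 min at ambient with compound, then OMFP substrate added at 50 uM; 10 min reaction in 50 mM HEPES pH 7.5, 50 mM NaCl, 5 uM MgCl2, 0.05% BSA, 1 mM DTT. Fluorescence read at Ex 485/Em 525 nm.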
# * marks the source's active call; other numbers are inactive results; ? = inconclusive; / = no result given; [ ] = dose if it differs, or a comment. Unless noted, calls come from the whole dose curve; as a rule, active = well fitted curve in the direction sought with a large enough effect; inconclusive = small, poorly fitted or top-dose-only effect, or another doubt; inactive = no such curve, though single readings can be large; an effect the other way counts as inactive or inconclusive. % is set by controls: 0 for no effect and ±100 for the full control effect.
SMILES,TrxR1 substrate,CtBP-E1A inh,Six1-Eya2 inh,GALK inh,rTrxR1 inhibitor,Eya2 phos inh
O=C(O)CC/C(=N\Nc1ccc(S(=O)(=O)N2CCOCC2)cc1[N+](=O)[O-])c1cccs1,79µM*,-26,-21,6%,?,5%
CC(=O)N=c1sc2nc3ccccc3nc2n1N(C(C)=O)C(C)=O,10%,?,?,-2%,40µM*,14%
Cc1nc2ccccc2nc1N/N=C/c1ccc(O)cc1,-8%,-7,-23,-2%,-13%,-1%
COc1ccc(C(C)=O)cc1COc1cccnc1[N+](=O)[O-],-2%[57.1 µM],11,-5,0%,13%[0.0914 µM],-6%
CN(C)c1ccc(C(=O)Oc2cc(O/N=[N+](\[O-])N(C)C)c([N+](=O)[O-])cc2[N+](=O)[O-])cc1,-5%,/,/,/,-15%,/
Cc1ccc(C(=O)CC(=O)c2ccccc2C)c(O)c1,14%[57.1 µM],1,4,/,-19%,-8%
CCOC(=O)C1=C(N)n2c(s/c(=C/c3ccco3)c2=O)=C(C(=O)OC)C1c1ccco1 (stereo not given),3%,?,?,-1%,?,-20%
COc1ccc(C(=O)CCN2CCCCCC2)cc1,7%,1,8,2%,0.79µM*,-8%
COc1cccc(N2CCN(C(=O)c3ccc4c(=O)n(CCc5ccccc5)c(=O)[nH]c4c3)CC2)c1,0%,/,/,/,17%,/
O=C(O)C1C2CCC(C2)C1C(=O)NCc1ccco1 (stereo not given),3%,-1,0,0%,-11%,-9%
COc1ccc(/C=C\C(=O)NCC(=O)N/N=C/c2ccc(O)cc2O)cc1,-13%,-17,-88*,1%,-1%,-22%
c1ccc(-c2nnc(-c3ccccn3)nc2NC2CCCCC2)cc1,-9%,-95*,-84*,0%,-8%,-7%
O=C(Cc1ccccc1)Nc1sc2c(c1C(=O)Nc1ccccc1)CCCCC2,-4%,/,/,/,40µM*,/
Cc1cc(C)c(C)c(S(=O)(=O)ON2C(=O)c3ccccc3C2=O)c1C,26%,-1,-30,-3%,1.3µM*,-2%
O=C(COc1cccnc1[N+](=O)[O-])c1ccc(Cl)s1,-5%,-16,-15,1%,25µM*,3%
CCOC(=O)CN(Cc1ccccc1)C(C(=O)NC1CCCCC1)c1ccccc1 (stereo not given),-7%,/,/,/,-12%,/
COc1ccc(Cc2nnc(NN)[nH]c2=O)cc1OC,10%[57.1 µM],1,-91*,-3%,14%[57.1 µM],-1%
CCOc1cc(/C=C2\N=C(C)OC2=O)cc(Br)c1OCC(=O)OC,11%[57.1 µM],3,4,-2%,?,?
CC(C)(C)CC(C)(C)N=C1Nc2ccc(Cl)cc2NC12C[C@H]1CCC(=O)N3CC[C@@H](C2)[C@@H]13 (stereo not given in full),-11%,/,/,/,-8%,/
CS(=O)(=O)c1nc(-c2ccccc2)cc(C(F)(F)F)n1,4%,4,-3,-5%,18µM*,-7%
O=C(N/N=C\c1cccc([N+](=O)[O-])c1O)C1COc2ccccc2O1 (stereo not given),-17%,-96*,-88*,2%,-21%,-7%
COC(=O)N1C(=O)[C@](c2ccsc2)(C(C)C)N1C(=O)OC,5%,2,-2,/,25µM*,5%
CC1CCN(c2ccc(NC(=S)NC(=O)c3ccc(-c4cccc([N+](=O)[O-])c4)o3)cc2)CC1,-4%,-19,-20,-3%,20µM*,8%
O=C(Nc1nc(-c2ccccn2)cs1)c1cc(S(=O)(=O)N2CCOCC2)ccc1F,-5%,?,-90*,/,4%,3%
COc1ccc(C(=O)NNC2=CC(=O)CC(C)(C)C2)cc1,-15%,-2,9,2%,?,-4%
SMILES,TrxR1 substrate,CtBP-E1A inh,Six1-Eya2 inh,GALK inh,rTrxR1 inhibitor,Eya2 phos inh
COc1ccc(NC(=O)CNC(=O)Cn2ccc3ccccc3c2=O)cc1OC,8%,/,/,/,10%,/
CCNC(=O)c1c(NC(=O)Cc2coc3ccc(CC)cc23)sc2c1CCCC2,4%,/,/,/,12%,/
CCC(=O)OCOc1ccc(/C=C2/CCC(CN(C)C)C2=O)cc1 (stereo not given),-13%,-3,-5,/,1.1µM*,/
CCOC(=O)/C(=C/c1ccc(OC(=O)c2ccccc2)cc1)C(C)=O,0%,-26,?,/,14µM*,-19%
O=C1CNC(=O)/C1=C/c1ccc(Br)cc1,-18%[11.4 µM],7,2,3%,23%[11.4 µM],-2%
COC(=O)N/N=C(C)\C=C\c1ccco1,-12%,/,8,3%,40µM*,6%
CN(C)c1ccc(C(CNC(=O)c2ccc(C(C)(C)C)cc2)N2CCCC2)cc1 (stereo not given),13%[57.1 µM],/,/,/,23%[57.1 µM],/
COc1ccc(/C=N/Nc2nc(-c3cccnc3)nc3ccccc23)cc1OC,-5%,0,8,2%,-19%,23%
COc1ccc(N2C(=O)CC(N(CCc3ccccc3)C(=O)c3ccccc3)C2=O)cc1 (stereo not given),10%[57.1 µM],-70*,1,-3%,5%[57.1 µM],-6%
CC(=O)c1ccc(OCC(=O)N2CCCC2c2ccc3c(c2)OCCCO3)cc1 (stereo not given),9%[57.1 µM],-2,-4,/,14%,-5%
CCn1cc2c(n1)-c1c(oc(C(=O)Nc3ccc(Br)cc3F)c1C)CC2,-6%,/,/,/,10%,/
O=C(C1CCC1)N1CCCc2cc(S(=O)(=O)Nc3ccc(F)cc3)ccc21,-4%[57.1 µM],/,/,/,8%[57.1 µM],/
Cc1[nH]n(-c2ncc(-c3ccc(Cl)cc3)s2)c(=O)c1C(c1ccc(Cl)cc1)C(C#N)C#N (stereo not given),-8%,-5,-21,-4%,11µM*,1%
Cc1[nH]c2ccccc2c1C(=O)CNc1ccc(Br)cc1,5%,/,/,/,12%,/
C(=N\Nc1nn[nH]n1)/c1ccccc1,7%[57.1 µM],3,6,0%,23%,4%
O=C(/C=C/c1ccco1)Nc1ccccc1C(=O)O,-7%[57.1 µM],-21,-25,5%,14µM*,11%
CC(=O)Nc1ccc2c(c1)n(C)c(=O)n2C,11%,0,4,-3%,23%,13%
COc1cccc(/C(O)=C/C(=O)C(=O)Nc2ccc(S(=O)(=O)NC(C)=O)cc2)c1,-19%,9,6,/,22µM*,0%
NC(CCc1ccccc1)c1csc(Nc2ccc(C(=O)NCCO)cc2)n1 (stereo not given),/,-5,-12,/,/,/
CC(C)(C)n1ncc2c(=O)n(Cc3ccccc3C#N)cnc21,4%,/,/,/,17%[57.1 µM],/
O=C(O)C1Nc2c(C(F)(F)F)ccc(Cl)c2C2C=CCC12 (stereo not given),3%[2.29 µM],/,-5,0%,?,10%
COc1ccccc1N1CCN(C(=O)CSc2n[nH]c(-c3ccccc3Cl)n2)CC1,1%[57.1 µM],/,/,/,28%[57.1 µM],/
Cc1ccc(CN(C)C(=O)c2ccc3c(c2)NC(=O)CS3)o1,-2%,-15,-2,0%,18µM*,-9%
Cc1nc2ccn(Cc3ccccc3)c(=O)c2cc1C(=O)Nc1ccc(F)cc1Cl,35%[57.1 µM],/,/,/,9%[57.1 µM],/
COc1ccc(C(N)c2nccc3cc(OC)c(OC)cc23)cc1OC (stereo not given),4%,?,-75*,3%,-16%,10%

# Screening data from PubChem BioAssay.
